Assay in all cases: NCI-60 one-dose screen, 48 h (100 = growth as untreated, 0 = no growth, -100 = all killed)
Settings in all cases: 10 µM unless noted

Test [1] deals with DU-145 prostate.
The subject of test [2] is K-562 leukemia.
Test [3] concerns MALME-3M melanoma.
Test [4] relates to MDA-MB-231 breast.
The subject of test [5] is RXF 393 renal.
The test system of test [6] is SF-268 CNS.
Test [7] relates to SF-295 CNS.
For test [8], the system named is UACC-257 melanoma.
Test [9] concerns M14 melanoma.
Test [10] has as its system HCT-15 colon.
The subject of test [11] is HT29 colon.
Test [12] has as its system SNB-75 CNS.
The test system of test [13] is SNB-19 CNS.
In test [14] the test system is U251 CNS.
Test [15] deals with PC-3 prostate.
Test [16] deals with SK-MEL-5 melanoma.
Test [17] relates to UACC-62 melanoma.
Test [18] relates to LOX IMVI melanoma.
In test [19] the test system is SK-MEL-28 melanoma.

This is part of a sample that, as a whole, favours compounds with a hit. Of some 83,000 tested, about 20% had one in any assay.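 Treatment: one concentration, 48 hours, 96-well format. Scoring: percent growth, with anything below 10 considered active.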 Unmarked numbers belong to inactive results. The source made the active and inactive calls.

In the case of `O=C(/C=C/c1cc2ccccc2[nH]c1=O)/C=C/c1cc2ccccc2[nH]c1=O`, the growth was 10.1% in test [1]; 1.78% (active) in test [2]; -24.8% (active) in [3]; -6.36% (active) in test [4]; -91.8% (active) in test [5]; -36% (active) in test [6]. Also, the growth in [7] is 4.04% (active); in test [8], -31.9% (active); in test [9], -45.4% (active); in test [10] it was 48.2%; in [11], -39.2% (active); in [12], 19.5%. Further, the growth was 44.5% in test [13]; -9.57% (active) in test [14]; 9.61% (active) in [15]; -22.8% (active) in test [16]; 13.5% in test [17]; -65.4% (active) in [18]. Besides, in [19], the growth is 37.9%.

As to `Nc1nc2c(c3ncccc13)C(c1cccc(Br)c1)Cc1ncccc1-2` (stereo not given), the growth is 19.8% in test [1]; 10.3% in test [2]; 58.4% in [3]; 20.4% in [4]; -7.52% (active) in test [5]; 56.4% in test [6]. The growth is 7.75% (active) in [7]; 37.9% in test [8]; 11.2% in [9]; 17.6% in [10]; 0.652% (active) in [11]; 30.1% in [12]. The growth is 31.6% in test [13]; 11.3% in test [14]; 25.6% in [15]; 31.8% in test [16]; 27.4% in test [17]; 38.9% in test [18]. Besides, the growth in test [19] was 55.1%.

As to `COc1cc(NCCCCN=C(N)N)c2ncccc2c1`, the growth in test [1] was 108%; in [2] it was 84.6%; in [3], 13.6%; in test [4], 63.5%; in test [5], 112%; in [6], 30.4%. Besides, the growth was 87% in [7]; 102% in test [8]; 96.5% in [9]; 99.9% in test [10]; 79.6% in [11]; 48.6% in [12]. In addition, the growth was 81.2% in test [13]; 48.7% in test [14]; 79.1% in test [15]; 89.2% in [16]; 87.9% in test [17]; 101% in test [18]. Further, the growth in test [19] is 98.9%.

Turning to `COc1ccc(CNc2nccnn2)cc1`, the growth in [1] was 112%; in test [2], 96.2%; in [3], 100%; in [4] it was 106%; in test [5] it was 88.1%; in [6], 103%. The growth in [7] is 101%; in test [8], 107%; in test [9] it was 96%; in test [10] it was 111%; in test [11], 97.8%; in [12] it was 85.6%. The growth in [13] is 102%; in test [14], 94.9%; in test [15], 101%; in test [16], 101%; in test [17], 93.4%; in [18], 105%. Besides, the growth in test [19] was 97.7%.

Consider `O=C1c2cc3c(cc2-c2c1c1cc(F)c(F)cc1c(=O)n2C[C@H](O)CO)OCO3`, for which the growth was 1.97% (active) in test [1]; 6.33% (active) in [2]; -21.3% (active) in test [3]; 5.4% (active) in test [4]; -51.5% (active) in test [5]; 6.49% (active) in [6]. Further, the growth in [7] was -7.95% (active); in test [8], -37.2% (active); in test [9] it was 1.79% (active); in test [10] it was 1.58% (active); in test [11] it was 0.994% (active); in test [12], 4.14% (active). Besides, the growth in [13] is 6.51% (active); in [14] it was -15.5% (active); in test [15] it was 8.59% (active); in test [16], -91.5% (active); in test [17] it was -48.2% (active); in test [18] it was -45.4% (active). Further, in [19], the growth is 10.1%.

`CCOC(=O)C(Cc1cc(I)c(O)c(I)c1)NC(=O)c1ccccc1` (stereo not given): the growth was 109% in [1]; 97.1% in test [2]; 99.5% in test [3]; 102% in test [4]; 99.1% in [5]; 102% in [6]. Further, the growth in [7] is 101%; in test [8], 92.7%; in [9], 99.3%; in test [10], 98.6%; in test [11], 99.9%; in test [12], 94.5%. The growth in test [13] was 99.3%; in test [14], 33.6%; in test [15], 99.1%; in [16], 100%; in test [17], 92.2%; in test [18], 103%. The growth in test [19] is 101%.

With `COc1ccc2nc3cc(Cl)ccc3c(N3CCN(c4nccc(NCc5ccccc5)n4)CC3)c2c1`, the growth is 78.7% in test [1]; 33% in test [2]; 113% in test [3]; 67.5% in test [4]; 42.2% in [5]; 72.3% in test [6]. Further, the growth in test [7] is 81.6%; in test [8] it was 88%; in test [9], 96.3%; in test [10] it was 47.5%; in test [11], 52.7%; in test [12] it was 69.2%. Moreover, the growth in [13] was 96%; in [14] it was 69%; in [15], 78.7%; in test [16], 84%; in test [17] it was 85.2%; in [18], 31.3%. Besides, the growth in [19] was 80.7%.

For `COc1ccc(C(=O)/C=C/c2c[n+](=O)c3ccc(F)cc3n2[O-])cc1`, the growth in [1] is 110%; in test [2] it was 102%; in test [3], 90.9%; in test [4] it was 106%; in test [5] it was 129%; in [6], 96.8%. Besides, the growth was 102% in [7]; 106% in test [8]; 101% in [9]; 101% in test [10]; 106% in test [11]; 106% in test [12]. In addition, the growth in [13] is 103%; in test [14], 95.1%; in test [15], 104%; in test [16], 111%; in test [17], 92.1%; in test [18], 94.2%. In addition, the growth in [19] was 111%.

On to `C/C(=C(/c1ccc(O)cc1)c1ccc(OCCN2CCCC2)cc1)c1ccccc1`, for which the growth in test [1] is 78.8%; in test [2], 2.35% (active); in test [3], 8.05% (active); in [4], 49.6%; in test [5], 42.4%; in test [6], 63.8%. Moreover, the growth in [7] was 44.3%; in test [8], -29.5% (active); in test [9], -53.7% (active); in test [10], 34.6%; in test [11], -10.7% (active); in [12], 46.1%. For the same compound, the growth in test [13] is 73.5%; in [14], 35.1%; in [15] it was 48.1%; in [16], -65.8% (active); in test [17], -29.3% (active); in test [18], -50.2% (active). Also, the growth in test [19] was -40.8% (active).

Turning to `N#Cc1c2c(nc3n[nH]c(N)c13)CCCC2`, the growth in test [1] is 121%; in test [2], 97.7%; in [3] it was 115%; in [4] it was 106%; in test [5], 92.9%; in test [6], 101%. Further, the growth in [7] is 101%; in [8], 101%; in test [9], 104%; in test [10] it was 105%; in [11], 104%; in test [12], 85.6%. In addition, the growth in test [13] is 112%; in test [14], 99.3%; in test [15], 109%; in [16], 118%; in [17], 101%; in [18], 102%. Besides, the growth in test [19] is 122%.

As to `Nc1ccc2c(c1)C(=O)NC2=O`, the growth in [1] was 110%; in test [2], 100%; in test [3], 90.5%; in test [4], 101%; in test [5], 115%; in test [6] it was 92.5%. In addition, the growth in test [7] is 101%; in test [8] it was 98.6%; in test [9] it was 99.4%; in test [10], 98.5%; in test [11], 90.7%; in test [12], 75.8%. In addition, the growth is 93.5% in test [13]; 96% in [14]; 121% in test [15]; 105% in test [16]; 89.7% in [17]; 97.8% in test [18]. Moreover, in test [19], the growth is 99.8%.

With `COc1ccc(CN(c2ccc(C)cc2)C2OC(=O)c3ccccc32)cc1OC` (stereo not given), the growth was 115% in [1]; 99.6% in test [2]; 104% in [3]; 117% in test [4]; 104% in test [5]; 113% in test [6]. The growth in test [7] was 100%; in test [8], 95%; in test [9] it was 110%; in test [10] it was 96.3%; in test [11] it was 97.9%; in test [12], 90.3%. Further, the growth was 96.5% in [13]; 86.3% in test [14]; 90.6% in [15]; 94.7% in test [16]; 94.9% in test [17]; 93.2% in test [18]. The growth in test [19] was 108%.

For `CC/C(Cc1ccccc1)=C(/c1ccc(O)cc1)c1ccc(OCCN2CCCC2)cc1`, the growth in test [1] was -18.6% (active); in test [2], -10.1% (active); in test [3], -72.5% (active); in test [4], -60.8% (active); in test [5], -65% (active); in test [6] it was 9.94% (active). Further, the growth in test [7] was -63.1% (active); in test [8] it was -65.8% (active); in [9], -70.5% (active); in [10] it was -56.2% (active); in [11], -57% (active); in [12] it was -22.6% (active). The growth is 0.126% (active) in test [13]; -89.1% (active) in test [14]; -32.2% (active) in test [15]; -100% (active) in [16]; -77.7% (active) in [17]; -100% (active) in test [18]. The growth in test [19] is -84.5% (active).

Consider `CCN(CC)CCCCNc1ccc(NCCCCN(CC)CC)c2c1C(=O)c1ccccc1C2=O`, for which the growth in [1] is 94.1%; in test [2] it was 1.87% (active); in test [3], 132%; in [4] it was 80.5%; in [5], 74.9%; in test [6], 101%. Further, the growth in test [7] is 110%; in test [8] it was 97.9%; in [9] it was -36.6% (active); in test [10], 76.2%; in test [11], -54.8% (active); in test [12], 142%. For the same compound, the growth in test [13] is 106%; in test [14] it was 85.5%; in test [15], 94.1%; in test [16], 106%; in [17], 111%; in test [18] it was -56.6% (active). For the same compound, the growth in test [19] is 116%.

Regarding `COc1cc(OC)c(/C=C/C(=O)c2c(OC)cc(OC)cc2OC)c(OC)c1`, the growth in [1] was 25.1%; in test [2], 8.98% (active); in [3] it was 60.6%; in [4] it was 39.1%; in test [5] it was -14.7% (active); in test [6] it was 22.1%. Besides, the growth in test [7] was 6.33% (active); in test [8], 52.2%; in test [9], -33.5% (active); in test [10] it was 26%; in [11], 3.25% (active); in test [12], 13.7%. Moreover, the growth in test [13] was 32.8%; in [14], 14.5%; in test [15], 42.8%; in test [16], 1.55% (active); in test [17] it was 7.8% (active); in test [18], 10.8%. In addition, the growth in test [19] is 21.9%.

The record behind these values is PubChem BioAssay (NCI).
